Among all 340,000 compounds or so, about 3,300 (0.97%) were called active.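 Rule for the calls: active = maximum activity change below -70%; inconclusive = maximum activity change from -70% to -50%; inactive = maximum activity change above -50%.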 The full list was thinned out, with actives kept by preference.
% is set by controls: 0 for no effect and ±100 for the full control effect.

For the assay, the system named is Potassium voltage-gated channel subfamily H member 2, brain isoform KCNH2 3.1 (human). Put plainly: qHTS for Inhibitors of KCHN2 3.1: Mutant qHTS. The conditions noted are these: U2OS KCNH2 3.1, thallium flux FluxOr; active compounds read low. The procedure, abridged: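 Thallium flux via FluxOr fluorescence (Red40 quencher, 45 min loading) in U2OS cells virally expressing the KCNH2 3.1 isoform (1.77 x 10^8 /mL virus, overnight at 37 C). Rate constants from 2-min kinetic reads post-stimulation, normalised to positive and negative controls.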
On to `COc1ccc([C@H]2N[C@]3(CCCN(CC4CCCCC4)C3=O)[C@H]3C(=O)N(C)C(=O)[C@@H]23)cc1`, for which the activity change is 4.21% (inactive). On to `O=C1NN(c2ccccc2)C(=O)/C1=C/c1ccc(-c2cccc(C(=O)O)c2)o1`, for which the activity change was 28.7% (inactive). Take `O=C(C[C@H]1C[C@@H]2c3cc(NC(=O)C4CCC4)ccc3O[C@@H]2[C@H](CO)O1)NC1CCCCC1`: the activity change was -25.5% (inactive). Regarding `COc1ccc(CN2CCC(n3nccc3NC(=O)CCCc3ccccc3)CC2)cc1C`, the activity change was -86.2% (active). For the compound `O=C(CSc1ncn[nH]1)Nc1nc2c(F)c(F)c(F)cc2s1`, the activity change is -9.38% (inactive). With `O=C1c2ccccc2C(=O)N1CCCCCCN1C(=O)c2ccccc2C1=O`, the activity change was 6.18% (inactive). The result for `COc1cc(NC(=O)c2cncc(-c3ccc(C#N)cc3)c2)cc(C(=O)Nc2cccc(C(F)(F)F)c2)c1` reads -82.3% (active); that for `COc1ccccc1NC(=O)C1=C(C)Nc2nc3ccccc3n2C1c1cccs1` (configuration not stated), 1.01% (inactive); that for `C[C@H]1CN([C@@H](C)CO)C(=O)CCCn2cc(nn2)CO[C@@H]1CN(C)C(=O)Nc1ccccc1`, 13.1% (inactive).

As for `O=S(=O)(NC1CCCC1)c1ccc(-n2cnnn2)cc1`, the activity change was 5.4% (inactive). In the case of `COCOCCn1cc(CN2CCS(=O)(=O)N(Cc3ccc(-c4ccccc4)cc3)C(CC(C)C)C2=O)nn1` (configuration not stated), the activity change is -28.9% (inactive). With `COc1ccc(NC(=O)CCCC2CCCCC2)c(OC)c1`, the activity change is 8.96% (inactive). As to `CC(C)Oc1ccc(CCc2nnc(SCC(=O)O)n2-c2ccccc2)cc1`, the activity change is -77.9% (active). Then `Cc1ccc(-n2c(SCC(=O)Nc3ccc4c(c3)OCO4)nnc2-c2ccccn2)cc1`, with 1.11% (inactive). Consider `COc1ccc(-c2ccc(CN3C(CC(C)C)C(=O)N(Cc4cn(CC5CCCCC5)nn4)CCS3(=O)=O)cc2)cc1` (configuration not stated), for which the activity change was -16.5% (inactive). `N#CCCC(C#N)(c1cccnc1)N1CCOCC1` (configuration not stated): the activity change was 7.47% (inactive). For `O=C(CN1CCN(C/C=C/c2ccccc2)CC1)Nc1ccc(F)cc1F`, the activity change was -107% (active).

For `O=[N+]([O-])c1ccc(N2CCN(CC(O)COc3ccccc3)CC2)cc1` (configuration not stated), the activity change was -90.3% (active). The result for `CC12C(=O)N(c3ccccc3)C(=O)C1C(c1ccccc1)N1CCCN12` (configuration not stated) reads 2.73% (inactive); that for `Cc1ccc(C(=O)OCC(=O)NC2CCCCCCC2)cc1C`, 8.83% (inactive); that for `O=c1[nH]c(CN2CCOCC2)nc2scc(-c3ccccc3)c12`, 0.718% (inactive). With `COc1ccccc1C(=O)Nc1ccnn1C1CCN(Cc2cnn(C)c2)CC1`, the activity change was -32.4% (inactive). The result for `COc1ccc(-n2cc(CNC3CCOCC3)c(-c3cccc(F)c3)n2)cc1` reads -75% (active); that for `Cc1nc2nc[nH]n2c(=O)c1C/C=C/c1ccccc1`, -5.87% (inactive); that for `COc1cccc(CC2(CO)CCCN(CC3=Cc4cc(OC)ccc4OC3)C2)c1` (configuration not stated), -14.2% (inactive).

As for `O=C(CN1CCN(C(=O)c2ccco2)CC1)Nc1ccc2c(c1)OCO2`, the activity change was 0.979% (inactive). `C[C@H]1Cn2cnc(C(=O)N[C@H](C)c3ccccc3)c2C(=O)N1`: the activity change is -8.17% (inactive). Then `O=C(CNC(=O)N1CC(=O)Nc2ccccc21)Nc1ccc(Br)cc1F`, with 2.32% (inactive); and `CCOC(=O)C1(CCOc2ccccc2)CCN(Cc2ccc(C#CCCO)cc2)CC1`, with -7.38% (inactive); and `CCOCCCN(C)C1CCN(C(=O)c2oc3ccccc3c2NC(=O)COc2cccc(C)c2)CC1`, with -107% (active). Consider `CC(C)Oc1ccc(/C=N/NC(=O)c2nnn(-c3nonc3N)c2CN(C)C2CCCCC2)cc1`, for which the activity change is -81.3% (active). Turning to `CCOC(=O)c1cc(-c2sc(NC(=O)c3ccccc3)nc2C)n(CCO)n1`, the activity change is -0.33% (inactive).

As to `Cc1c(NC(=O)COC(=O)/C=C/c2cccc(F)c2)c(=O)n(-c2ccccc2)n1C`, the activity change is 1.3% (inactive).

Regarding `Cc1ccc(C)c(NC(=S)NNC(=S)Nc2ccc(C(C)C)cc2)c1`, the activity change was -96.6% (active). The result for `COc1cccc(CC2(CO)CCCN(Cc3nc(-c4cccs4)oc3C)C2)c1` (configuration not stated) reads -14.6% (inactive). On to `CCn1c(CNC(=O)c2ccccc2)nnc1SCC(=O)N1CCN(c2ccccc2)CC1`, for which the activity change is -7.37% (inactive).

For the compound `CC(C)c1cc(C(=O)NC2CCCCCC2)c2ccccc2n1`, the activity change was 2.17% (inactive). Take `COC(=O)C[C@H]1C[C@@H]2c3cc(N(C)C)ccc3O[C@@H]2[C@H](CO)O1`: the activity change is 2.06% (inactive). For the compound `COc1cc(-c2noc(C3CCCN(S(=O)(=O)c4cccc(Cl)c4)C3)n2)cc(OC)c1OC` (configuration not stated), the activity change is -93.6% (active). Regarding `O=C(OCc1cn([C@H]2C[C@H](c3ccccc3)N(C(=O)c3cccs3)C[C@@H]2O)nn1)c1ccccc1`, the activity change is -26.8% (inactive).

Take `CC(C)Oc1ccc(CN2CCC(n3nccc3NC(=O)c3cccnc3)CC2)cc1`: the activity change was -80.6% (active). With `CC1CCC2(CC1)NC(=O)N(CC(=O)NCc1ccco1)C2=O` (configuration not stated), the activity change was 15.5% (inactive). As to `Cc1ccc(Cc2c(-c3ccc(C)cc3)nc3c4ccccc4ccn23)cc1`, the activity change was -46.3% (inactive).

In the case of `CSC1=NN(c2ccccc2)CN(c2ccccc2)N1C`, the activity change is -1.49% (inactive). The result for `CC1(C)Cc2cccc(OCC(=O)NCc3ccccc3)c2O1` reads 0.403% (inactive). For the compound `CCOC(=O)CC1C(=O)NCCN1C(=O)COc1ccc(Br)cc1C` (configuration not stated), the activity change is 3.78% (inactive). Regarding `COC(=O)[C@H](Cc1ccccc1)NC(=O)N1CC(C)OC(C)C1` (some centres not stated), the activity change is -5.69% (inactive).

With `COC(=O)C[C@H]1C[C@@H]2c3cc(NC(=O)Nc4ccccc4)ccc3O[C@@H]2[C@@H](CO)O1`, the activity change was 4.16% (inactive). `CC(C)CC1C(=O)N(Cc2cn(CC3CCCCC3)nn2)CCS(=O)(=O)N1Cc1ccc(-c2ccc(Cl)cc2)cc1` (configuration not stated): the activity change was 4.02% (inactive). With `COc1cccc(/C=C2\SC(=S)N(CCCC(=O)N3CCOCC3)C2=O)c1`, the activity change was -1.71% (inactive). Then `Cc1cc(C)c2c(=O)n3c(nc2c1)C(CC(C)C)NC(=O)c1cc2ccccc2cc1-3` (configuration not stated), with -30.6% (inactive); and `COC(=O)c1cccc(NC(=O)CN2CCC(NC(=O)c3cc(OC)c(OC)c(OC)c3)CC2)c1`, with -11.4% (inactive).

Turning to `O=C(O)CCCN1C(=O)c2ccccc2Sc2ncccc21`, the activity change is -3.66% (inactive).

Regarding `Nc1nnc(SCC(=O)NCC(=O)Nc2ccc(F)c(F)c2F)s1`, the activity change is -119% (active). Turning to `C[C@H](CO)N1C[C@H](C)[C@@H](CN(C)Cc2ccc3c(c2)OCO3)OCc2cnnn2CCCC1=O`, the activity change is -0.449% (inactive). For the compound `CCCn1c(N)c(C(=O)CSc2nnc(Cc3cccs3)n2C2CC2)c(=O)[nH]c1=O`, the activity change was 7.67% (inactive). Then `O=C(CCc1ccc(O)cc1)NN=Cc1cc(Br)ccc1O`, with 1.97% (inactive).

(Values after PubChem BioAssay AID720553 (National Center for Advancing Translational Sciences (NCATS), 2013).)
